Test results as given in PubChem BioAssay (Tox21).
Unmarked numbers belong to inactive results. Results filed as inconclusive are left out. Where a call stands in place of a potency, no number is given. Active and inactive are the calls of the source. Calls follow the shape of the full dose curve.

Molecular target: Acetylcholinesterase (Homo sapiens) (UniProt P22303)
Assay: Acetylcholinesterase (AChE) small molecule antagonists: colormetric cell-based qHTS assay (AID 1347395); also: nearly all actives have a fitted effect of over 30% in size
Conditions: SH-SY5Y cells AChE activity, colorimetric (Ellman); series mostly up to 115 µM
Outline: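 Colorimetric read-out: DTNB detects thiocholine released when cellular AChE in SH-SY5Y cells hydrolyses acetylthiocholine. Cells attached overnight, received compound for 30 min at 37 C, then substrate mix for 90 min at 37 C.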

Chain of Acetylcholinesterase (Homo sapiens) (P22303 whole entry, looked up): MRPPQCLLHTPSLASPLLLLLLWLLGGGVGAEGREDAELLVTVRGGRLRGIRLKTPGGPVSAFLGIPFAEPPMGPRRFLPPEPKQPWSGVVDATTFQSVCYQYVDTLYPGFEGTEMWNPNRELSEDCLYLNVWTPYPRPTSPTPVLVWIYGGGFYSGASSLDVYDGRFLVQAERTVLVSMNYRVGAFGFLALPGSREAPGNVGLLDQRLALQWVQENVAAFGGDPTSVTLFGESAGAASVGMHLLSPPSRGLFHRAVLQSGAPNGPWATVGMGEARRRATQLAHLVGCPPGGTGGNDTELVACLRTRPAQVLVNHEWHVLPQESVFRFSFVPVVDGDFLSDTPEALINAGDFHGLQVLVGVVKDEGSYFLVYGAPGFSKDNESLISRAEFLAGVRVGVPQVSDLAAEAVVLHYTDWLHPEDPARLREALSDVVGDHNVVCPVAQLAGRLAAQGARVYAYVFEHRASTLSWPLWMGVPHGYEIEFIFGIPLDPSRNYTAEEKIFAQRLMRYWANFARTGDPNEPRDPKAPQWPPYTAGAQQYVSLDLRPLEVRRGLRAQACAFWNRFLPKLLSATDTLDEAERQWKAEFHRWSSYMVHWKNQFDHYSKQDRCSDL

SMILES	Potency	outcome	activity, negative = inhibition
O=C(O)c1ccc(C(=O)O)c(C(=O)O)c1	inactive		
NC(CO)(CO)CO		inactive	
CCCC(C)=O	inactive		
COc1ccc(C)cc1[N+](=O)[O-]	inactive		
FC(F)(F)c1cccc(Cl)c1	inactive		
COc1ccc(Cl)cc1C(=O)NCCc1ccc(S(=O)(=O)NC(=O)NC2CCCCC2)cc1	inactive		
COC1CCC=CO1 (stereo not given)	inactive		
CCCCN(CCO)CCCC	inactive		
CC(=O)Nc1c(I)c(NC(C)=O)c(I)c(C(=O)O)c1I	inactive		
C/C=C(\C)C(=O)OCc1ccccc1	inactive		
O=C(O)c1cc(Cl)cc(Cl)c1	inactive		
CC(C)c1cccc(C(C)C)c1	inactive		
O=C1CCCCCCCCCCOCCCCO1	inactive		
CCC(C)(C)c1cc(O)c(C(C)(C)CC)cc1O	inactive		
CN(C)c1ccc(C2(c3ccc(N(C)C)cc3)OC(=O)c3cc(N(C)C)ccc32)cc1	inactive		
O=C1CCC(C2CCCCC2)CC1	inactive		
C/C=C1/CC2C=CC1C2 (stereo not given)	inactive		
COc1ccc(OC(F)(F)F)cc1CN[C@H]1CCCN[C@H]1c1ccccc1	inactive		
O=C(O)C[C@H](O)C[C@H](O)/C=C/c1c(C2CC2)nc2ccccc2c1-c1ccc(F)cc1			-0.67% [at 23.6 µM]
O=C1CCCC(=O)O1	inactive		

SMILES	Potency	outcome	activity, negative = inhibition
C=CCOCC(CC)(CO)COCC=C	inactive		
C=C1C(=C/C=C2\CCC[C@]3(C)[C@@H]([C@H](C)/C=C/[C@@H](O)C4CC4)CC[C@@H]23)C[C@@H](O)C[C@@H]1O	inactive		
Cc1cc(Nc2ccc(O)cc2)ccc1N	inactive		
O=C1c2ccccc2C(=O)C1c1ccccc1	inactive		
[O-][n+]1ccccc1SSc1cccc[n+]1[O-]			-9.35% [at 23.6 µM]
CO[Si](CCCNCCN)(OC)OC	inactive		
Cc1nc(C2CCCCC2)c(-c2ccc(S(N)(=O)=O)c(F)c2)o1	inactive		
CC(=O)OC[C@H]1O[C@@H](n2ncc(=O)[nH]c2=O)[C@H](OC(C)=O)[C@@H]1OC(C)=O	inactive		
Cc1nc2ccc(Cl)cc2[nH]1	inactive		
CCCC(=O)C(C)=O	inactive		
C=CC(=O)OCCOC(=O)CCC(=O)O	inactive		
CC(C)(C)c1ccc(S)cc1	inactive		
COCCc1ccc(OCC2CO2)cc1 (stereo not given)	inactive		
O=C1OC(=O)c2cccc3cccc1c23	inactive		
c1ccc2sc(SSc3nc4ccccc4s3)nc2c1			-2.2% [at 23.6 µM]
C#CCN(C)Cc1ccccc1	inactive		
CC(C)(CO)[C@@H](O)C(=O)NCCCO	inactive		
Cc1oc(=O)oc1CN1CCN(c2cc3c(cc2F)c(=O)c(C(=O)O)c2n3C(C)S2)CC1 (stereo not given)	inactive		
C=Cc1ccc(O)c(OC)c1	inactive		
CC(C)(C)C(=O)OCOC(=O)[C@@H]1N2C(=O)[C@@H](NC(=O)[C@H](N)c3ccccc3)[C@H]2SC1(C)C	inactive		

Molecular target: Acetylcholinesterase (Homo sapiens) (UniProt P22303)
Assay: Acetylcholinesterase (AChE) small molecule antagonists: enzyme-based qHTS assay (AID 1347397); also: nearly all actives have a fitted effect of over 55% in size
Conditions: Potency: AChE enzyme activity inhibition; outcome: AChE enzyme activity inhibition; series mostly up to 115 µM
Outline: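 Compound or DMSO vehicle was pin-transferred onto recombinant human AChE (50 mU/mL as dispensed) and left 30 min at room temperature. Acetylthiocholine with DTNB then started the reaction, read colorimetrically 10 min later.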

SMILES	Potency	outcome	activity change, negative = inhibition
O=C(O)c1ccc(C(=O)O)c(C(=O)O)c1	inactive		
NC(CO)(CO)CO		inactive	
CCCC(C)=O	inactive		
COc1ccc(C)cc1[N+](=O)[O-]	inactive		
FC(F)(F)c1cccc(Cl)c1	inactive		
COc1ccc(Cl)cc1C(=O)NCCc1ccc(S(=O)(=O)NC(=O)NC2CCCCC2)cc1	inactive		
COC1CCC=CO1 (stereo not given)	inactive		
CCCCN(CCO)CCCC	inactive		
CC(=O)Nc1c(I)c(NC(C)=O)c(I)c(C(=O)O)c1I	inactive		
C/C=C(\C)C(=O)OCc1ccccc1	inactive		
O=C(O)c1cc(Cl)cc(Cl)c1	inactive		
CC(C)c1cccc(C(C)C)c1	inactive		
O=C1CCCCCCCCCCOCCCCO1	inactive		
CCC(C)(C)c1cc(O)c(C(C)(C)CC)cc1O	inactive		
CN(C)c1ccc(C2(c3ccc(N(C)C)cc3)OC(=O)c3cc(N(C)C)ccc32)cc1	inactive		
O=C1CCC(C2CCCCC2)CC1	inactive		
C/C=C1/CC2C=CC1C2 (stereo not given)	inactive		
COc1ccc(OC(F)(F)F)cc1CN[C@H]1CCCN[C@H]1c1ccccc1	inactive		
O=C(O)C[C@H](O)C[C@H](O)/C=C/c1c(C2CC2)nc2ccccc2c1-c1ccc(F)cc1			-2.86% [at 23.6 µM]
O=C1CCCC(=O)O1	inactive		

SMILES	Potency	outcome	activity change, negative = inhibition
C=CCOCC(CC)(CO)COCC=C	inactive		
C=C1C(=C/C=C2\CCC[C@]3(C)[C@@H]([C@H](C)/C=C/[C@@H](O)C4CC4)CC[C@@H]23)C[C@@H](O)C[C@@H]1O	inactive		
Cc1cc(Nc2ccc(O)cc2)ccc1N	inactive		
O=C1c2ccccc2C(=O)C1c1ccccc1	inactive		
[O-][n+]1ccccc1SSc1cccc[n+]1[O-]			-9.5% [at 23.6 µM]
CO[Si](CCCNCCN)(OC)OC	inactive		
Cc1nc(C2CCCCC2)c(-c2ccc(S(N)(=O)=O)c(F)c2)o1	inactive		
CC(=O)OC[C@H]1O[C@@H](n2ncc(=O)[nH]c2=O)[C@H](OC(C)=O)[C@@H]1OC(C)=O	inactive		
Cc1nc2ccc(Cl)cc2[nH]1	inactive		
CCCC(=O)C(C)=O	inactive		
C=CC(=O)OCCOC(=O)CCC(=O)O	inactive		
CC(C)(C)c1ccc(S)cc1	inactive		
COCCc1ccc(OCC2CO2)cc1 (stereo not given)	inactive		
O=C1OC(=O)c2cccc3cccc1c23	inactive		
c1ccc2sc(SSc3nc4ccccc4s3)nc2c1			0.97% [at 23.6 µM]
C#CCN(C)Cc1ccccc1	inactive		
CC(C)(CO)[C@@H](O)C(=O)NCCCO	inactive		
Cc1oc(=O)oc1CN1CCN(c2cc3c(cc2F)c(=O)c(C(=O)O)c2n3C(C)S2)CC1 (stereo not given)	inactive		
C=Cc1ccc(O)c(OC)c1	inactive		
CC(C)(C)C(=O)OCOC(=O)[C@@H]1N2C(=O)[C@@H](NC(=O)[C@H](N)c3ccccc3)[C@H]2SC1(C)C	inactive		
